# HT1080-NT tox – kills 2HG-producing HT-1080-NT fibrosarcoma cells; Potency, µM (series often up to 46.1 µM), for the others: top-dose activity, negative = less viability, most hits filed as cytotoxic; AID 686970; HT-1080-NT fibrosarcoma viability, CellTiter-Glo ATP luminescence, 48 h; 360,000 compounds, 1.6% hits;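 note: NT is the 2HG producing partner of a matched IDH1 knockdown line; potency is the fitted concentration of half-maximal effect; 0% = DMSO-treated cells and -100% = media-only wells without cells; nearly all actives have a fitted effect of over 55% in size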
#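 A 48-hour cytotoxicity screen used HT-1080-NT cells plated 2 hours before compound delivery. ATP-based CellTiter-Glo luminescence measured viability, normalized to DMSO and no-cell controls.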
# IL-1B inflam inh – inhibitors of inflammasome signaling (IL-1 beta secretion); THP-1 LPS/ATP IL-1B secretion, AlphaLISA, 16 h; stronger effect = lower value; AID 743279; 360,000 compounds, 4.7% hits; activity change, % at 57.5 µM; in the data active = activity change below about -50%; inconclusive = mostly about -30% to -49%
#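 Secreted IL-1B measured by AlphaLISA bead assay after 16 h compound exposure of THP-1 cells; compounds (final up to 57.5 uM) added 1 h before LPS (250 ng/mL) and ATP (1.25 mM) stimulation; lower signal means less secretion.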
# HT1080 IDH1KD tx – HT-1080 IDH1 knockdown cell toxicity (counter line) | HT-1080 IDH1 knockdown viability, ATP luminescence, 48 h | Potency, µM (doses to about 46.1 µM), for the others: at the highest dose activity, negative = toxicity, hits mostly cytotoxic | 360,000 compounds, 2% hits | AID 686971;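 note: potency is the fitted concentration of half-maximal effect; 0% = DMSO wells and -100% = cell-free medium wells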
#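 Knockdown cells (IDH1KD HT-1080) received compounds 2 h after plating at 750 cells/well and were kept 48 h at 37 °C in 5% FBS RPMI. A CellTiter-Glo luminescence read gave % activity for curve fitting.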
# DT40 TDP1 CPT – DT40-hTDP1 cell growth loss with CPT; chicken DT40 Tdp1-/-;hTDP1 cells + 20 nM CPT, ATP luminescence, 48 h; 420,000 compounds, 12% hits; Potency, µM (series often up to 46.2 µM), inactives show top-dose activity change, negative = growth inhibition, most hits filed as inhibitors; note: potency is the fitted concentration of half-maximal effect; nearly all actives have a fitted effect of over 55% in size
#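 Chicken DT40 Tdp1-/- cells stably complemented with human TDP1 were seeded at 400 cells/well in medium containing 20 nM camptothecin, exposed to pin-transferred compounds, and grown at 37 °C for at least 48 hr. Viability was read as ATP luminescence.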
# DT40 TDP1 no CPT – qHTS for Inhibitors of human tyrosyl-DNA phosphodiesterase 1 (TDP1): qHTS in cells in absence of CPT; DT40 Tdp1-/- hTDP1 cells, no CPT, ATP luminescence, 48 h; Potency, µM (highest dose often 46.2 µM), without a hit: at the highest dose activity change, negative = growth inhibition, hits mostly inhibitors; 420,000 compounds, 15% hits; AID 686978, 2013; note: potency is the fitted concentration of half-maximal effect; nearly all actives have a fitted effect of over 55% in size
#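 Chicken DT40 Tdp1-/- cells complemented with human TDP1, screened without camptothecin (DMSO vehicle only), 400 cells/well. Compounds pin-transferred, cells incubated at 37 °C for at least 48 hr. Growth read as ATP-dependent luminescence (CellTiter-Glo, 30 min at RT).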
# Active calls of the source: *; ? = inconclusive; . = no result shown; [ ] = another dose, or the depositor's remark. This is a sample that favours compounds with a hit; in the whole collection about 19% have one here. Unless noted, calls come from the whole dose curve; as a rule, active = well fitted curve in the direction sought with a large enough effect; inconclusive = small, poorly fitted or top-dose-only effect, or another doubt; inactive = no such curve, though single readings can be large; an effect the other way counts as inactive or inconclusive. Unless noted, % is set by controls: 0 for no effect and ±100 for the full control effect.
SMILES,HT1080-NT tox,IL-1B inflam inh,HT1080 IDH1KD tx,DT40 TDP1 CPT,DT40 TDP1 no CPT
CN(C)C(=O)c1ccc(-c2ccc3ncnc(N4CCC(C(=O)O)CC4)c3c2)cc1,.,.,.,-9%,-2%
COC(=O)c1sc(NC(=O)c2cc(-c3ccccc3)nc3ccccc23)c(C#N)c1C,?,7,?,8.2µM*,7.3µM*
CN1CCN(C(=O)c2cccc(COc3cc(Cl)ccc3Cl)c2)CC1,?,-14,-7%,?,22µM*
COc1ccc(CC(=O)NC2CC(=O)N(c3cccc(F)c3)C2)cc1 (stereo not given),.,.,.,7%,-16%
O=C(Nc1nc2c(s1)CCCC2)c1cc(-c2ccncc2)nc2ccccc12,-8%,15,-5%,?,16µM*
COc1cccc(/C=N/Nc2ccc([N+](=O)[O-])cn2)c1O,0.65µM*,-76*,1.2µM*,3.3µM*,2.9µM*
O=C(c1ccccc1O)N1N=C(c2ccccc2)CC1(O)C(F)(F)F (stereo not given),-20%,0,-20%,-21%,2%
CCC(=O)OCCNc1cc(Sc2nccn2C)c2nonc2c1[N+](=O)[O-],15µM*,-68*,?,1µM*,2.3µM*
O=C(Nc1ccccc1C(=O)O)c1cccc(NC(=O)c2ccc(Br)o2)c1,-6%,-6,-3%,-7%,1.6µM*
O=C(CN1C(=O)S/C(=C\c2ccc(F)cc2)C1=O)NC1C=CS(=O)(=O)C1 (stereo not given),-8%,0,-16%,-21%,4%
CCOC(=O)C1=CCN(S(=O)(=O)c2ccccc2C)C1c1ccc(Cl)cc1 (stereo not given),?,8,?,?,15µM*
COc1ccc(CNc2nc(-c3ccccc3CN(C)C)nc3ccccc23)c(OC)c1,.,.,.,10µM*,7.3µM*
COc1cc2ccccc2cc1C(=O)NC(=S)Nc1nnn(C)n1,22%,7,22%,23µM*,16µM*
CC(NC(=O)CN1CCN(Cc2cccc(F)c2)CC1)c1ccccc1 (stereo not given),15%,12,10%,7%,-4%
CCN1C(=O)[C@H]2[C@@H](c3ccc(-c4ccc(F)cc4)c(OC)c3)N3CCC[C@@]3(C(=O)OC)[C@H]2C1=O,1%,31,-2%,8.2µM*,8.2µM*
CCCCCCC(=O)N1CCCC(c2nc(-c3cccc(OC)c3)no2)C1 (stereo not given),-6%,-62*,-2%,0%,?
O=C1CC2(CCN(C(=O)c3c(F)cccc3Cl)CC2)Oc2ccccc21,2%,-5,-1%,-27%,?
Cn1c(=O)n(C)c2cc(N3CCOCC3)c(NC(=O)c3ccc(C(C)(C)C)cc3)cc21,.,.,.,-21%,?
CCCCCn1nnc2c(=O)oc3ccccc3c21,-12%,3,-9%,0%,-5%
Cn1c(=O)c2c(nc(CN3CCOCC3)n2CC(=O)c2ccccc2)n(C)c1=O,19%,23,16%,-22%,?
CC(C)c1c(C(=O)NCCN2CCOCC2)cnn1-c1nccc(-c2cccs2)n1,.,.,.,-3%[9.04 µM],?
CN(Cc1ccccn1)C(=O)c1cc(COc2ccc(F)c(F)c2)on1,0%,-14,-3%,18µM*,?
CCCCN(C)CCNC(=O)c1c[nH]c2ccc(S(=O)(=O)N(CC)CC)cc2c1=O,11%,-23,12%,-20%,-6%
Cc1cc(C)cc(Cn2c3ccc(NC(=O)NCc4ccc(F)cc4)cc3c(=O)n2C)c1,3%,-8,-3%,?,?
CS(=O)(=O)c1ccc(C(=O)NCCN2C(=O)S/C(=C\c3cccnc3)C2=O)cc1[N+](=O)[O-],?,-98*,?,3.7µM*,4.6µM*
CC(=O)c1ccc(Oc2cc(C)nc(N3CCOCC3)n2)cc1,-2%,-3,1%,-7%,-8%

# Compound activity: PubChem, National Center for Advancing Translational Sciences (NCATS)
